“And” between values parts separate entries of the source, which are not always exact repeats. Equal entries are not always repeated. The whole screen tested about 70,000 compounds, of which about 470 (0.67%) were called active. Not shown: some 18% with an inconclusive outcome. Calls follow the shape of the full dose curve. The entries come from a sample that favours actives as a whole. Where a call stands in place of a potency, no number is given.
Potency is read from the fitted curve at half-maximal effect.

The nature of this assay: qHTS Assay for Anthrax Lethal Toxin Internalization. Also: nearly all actives have a fitted effect of over 50% in size. To be noted: Cells, FRET ratio (460/530); series mostly up to 40 µM. A general note: qHTS replaces the single test concentration by a dilution series.
Turning to `C[C@@H]1/C=C\CC(=O)OC[C@H]2O[C@@H](C=C[C@@H]2O)[C@H](C)/C=C\CC(=O)OC[C@H]2O[C@H]1C=C[C@@H]2O`, the activity change, negative = inhibition was 0.461% [at 0.32 µM] (inactive).

With `COC(=O)C(C(=O)OC)[C@@H]1CCCC(=O)C1`, the activity change, negative = inhibition was 8.84% [at 8 µM] (inactive).

Turning to `COCCn1c(=O)c(C)nc2cnc(N(C)C)nc21`, the activity change, negative = inhibition entry is “inactive”.

As for `CC(C)CSC[C@@H]1O[C@H](n2cnc3c(N)nccc32)[C@H](O)[C@@H]1O`, the activity change, negative = inhibition is -14.1% [at 8 µM] (inactive).

Turning to `Cc1ccc(S(=O)(=O)NC(=O)NN2C[C@H]3CCC[C@@H]3C2)cc1`, the activity change, negative = inhibition was -1.11% [at 3.58 µM] (inactive).

As to `CCOC(=O)C1CCc2nc3ccccc3c(=O)n21` (centres undefined), the activity change, negative = inhibition result is “inactive”.

Consider `COc1ccc(NC(=O)C2CCCN(S(=O)(=O)c3cccc4cccnc34)C2)cc1OC` (centres undefined), for which the activity change, negative = inhibition result was “inactive”.

With `COc1ccc2[nH]cc(CCNc3ncnc4ccc(-c5ccc(C(=O)N(C)C)cc5)cc34)c2c1`, the activity change, negative = inhibition entry is “inactive”.

As for `CC1=C(C(=O)OCc2ccccc2)C(c2ccc(C(F)(F)F)cc2)NC(=O)N1CCCCCC(=O)O` (centres undefined), the activity change, negative = inhibition result is “inactive”.

On to `CCCCCCCCCCCC(=O)O`, for which the activity change, negative = inhibition entry was “inactive”.

For the compound `N#Cc1nc(-c2ccc(OCc3ccccc3)cc2)oc1NCCCN1CCOCC1`, the Potency is 12.6 µM (active).

As to `CN(CCCNC(=O)CN1C(=O)CC(C)(C)S(=O)(=O)c2ccccc21)C1CCCCC1`, the activity change, negative = inhibition entry is “inactive”.

Turning to `Nc1ccccc1N`, the activity change, negative = inhibition entry was “inactive”.

`CCCn1c(C)nc2c(NCCCCN(CC)CC)nc(C)nc21`: the activity change, negative = inhibition entry was “inactive”.

In the case of `CO[C@H]1COC(=O)CCC[C@@H](C)[C@H](OC)COC(=O)[C@@H](C)NC(=O)C/C=C\[C@@H]1C`, the activity change, negative = inhibition was -7.25% [at 8 µM] (inactive).

For the compound `COC(=O)[C@@]1(Cc2ccc(F)cc2)[C@@H]2[C@@H](CC(=O)[C@H]2CC(=O)C(=O)N2CCCC2)CN1C(=O)c1ccccc1`, the activity change, negative = inhibition entry was “inactive”.

On to `COc1ccc(-c2oc3cc(OC)ccc3c2C(=O)c2ccc(C#N)cc2)cc1`, for which the activity change, negative = inhibition result was “inactive”.

Consider `COc1ccccc1C(=O)C(O)c1ccccc1OC` (centres undefined), for which the activity change, negative = inhibition result was “inactive”.

Turning to `CC[C@]1(C)CC(=O)NC1=O`, the activity change, negative = inhibition result was “inactive”.

Take `CO[C@H]1COC(=O)[C@@H](C)NC(=O)C/C=C\[C@@H](C)[C@H](OC)COC(=O)C/C=C\[C@@H]1C`: the activity change, negative = inhibition is 5.17% [at 8 µM] (inactive).

For the compound `CCCCCCCCCCCC(=O)O[C@H](CC(=O)O)C[N+](C)(C)C`, the activity change, negative = inhibition result is “inactive”.

`N#Cc1cccc(-c2nc3cnc(N4CCNCC4)nc3n(C3CC3)c2=O)c1`: the activity change, negative = inhibition entry was “inactive”.

`CC(=O)OCC1OC(C#CCCCc2ccccc2)C=CC1OC(C)=O` (centres undefined): the activity change, negative = inhibition was -3.55% [at 8 µM] (inactive).

In the case of `CN(Cc1ccco1)c1ncncc1-c1ccoc1`, the activity change, negative = inhibition entry is “inactive”.

For the compound `COC(=O)C1=C(C)N(Cc2ccccc2)C2=C3C(=O)N(c4ccccc4)C(=O)C3[C@@](O)(C(=O)OC)C(=O)N2C1c1ccccc1` (some centres undefined), the activity change, negative = inhibition was -8.4% [at 8 µM] (inactive) and -8.22% [at 8 µM] (inactive).

As to `Cc1cccc(Br)c1`, the activity change, negative = inhibition result is “inactive”.

For the compound `c1ccc(Oc2ccccc2)cc1`, the activity change, negative = inhibition entry was “inactive”.

With `COC(=O)NC(c1ccccc1)[C@]1(C(C)=O)CCCC1=O` (some centres undefined), the activity change, negative = inhibition was -2.74% [at 8 µM] (inactive).

With `CC(C)(C)NCC[C@@H](O)c1cc(C(F)(F)F)nc2c(C(F)(F)F)cccc12`, the activity change, negative = inhibition is -2.37% [at 8 µM] (inactive).

For the compound `O=C(NCCc1ccc2c(c1)OCCO2)c1cc2ccccc2o1`, the Potency was 12.6 µM (active).

In the case of `C=CCOC(=O)c1ccccc1C(=O)OCC=C`, the activity change, negative = inhibition entry is “inactive”.

`C/C(CCN1CCCCc2nc(C)c(C)cc21)=N\O[C@@H](C)c1cn([C@@H]2COC[C@@H]2O)nn1`: the activity change, negative = inhibition was 16% [at 8 µM] (inactive).

Regarding `COC(=O)[C@@]1(C)C=C[C@@H](Cc2ccccc2)N1C(C)=O`, the activity change, negative = inhibition result was “inactive”.

Regarding `CCCCC[C@H](O)CCCC(=O)O`, the activity change, negative = inhibition result was “inactive”.

With `Cc1nc2cnc(N3CCNCC3)nc2n(CCc2ccccc2)c1=O`, the activity change, negative = inhibition entry is “inactive”.

With `Cc1ncc(CC(=O)n2cc(C(=O)c3cc(Cl)ccc3O)cn2)s1`, the activity change, negative = inhibition result is “inactive”.

Regarding `CC1(C)OC(C(O)(c2ccccc2)c2ccccc2)C(C(O)(c2ccccc2)c2ccccc2)O1` (centres undefined), the activity change, negative = inhibition is -5.79% [at 8 µM] (inactive).

For `Cc1nc2ccccc2c2oc(C(=O)NCCCN3CCC(C)CC3)cc12`, the Potency was 5.01 µM (active).

In the case of `COC(=O)C1(C)C=CCN1C(=O)c1ccccc1` (centres undefined), the activity change, negative = inhibition result is “inactive”.

As for `O=C(O)CS(=O)c1ccc2c3c(cccc13)C(=O)c1ccccc1-2` (centres undefined), the activity change, negative = inhibition is 1.15% [at 8 µM] (inactive).

As for `NCC[Se][Se]CCN`, the Potency is 0.0794 µM (active).

Turning to `Cn1c(C(=O)N2CCC(C(N)=O)CC2)cc2c(=O)n(C)c3ccccc3c21`, the activity change, negative = inhibition result is “inactive”.

On to `Cc1ccccc1N1CCN(S(=O)(=O)C[C@@]23CC[C@H](C[C@H]2NC(=O)[C@@H](N)CCS(C)(=O)=O)C3(C)C)CC1`, for which the activity change, negative = inhibition result is “inactive”.

Regarding `CC(C)(O)/C=C\C(=O)[C@](C)(O)[C@H]1[C@H](O)C[C@]2(C)[C@@H]3CC=C4[C@@H](C=C(O)C(=O)C4(C)C)[C@]3(C)C(=O)C[C@@]12C`, the Potency was 0.0316 µM (active).

As for `Cc1cc(N2CCCCC2)nc2ccc(Cc3ccc4nc(N5CCCCC5)cc(C)c4c3)cc12`, the activity change, negative = inhibition was 3.79% [at 8 µM] (inactive).

In the case of `O=C(CC(Cc1ccccc1)C(=O)O)NCCc1ccc2c(c1)OCO2` (centres undefined), the activity change, negative = inhibition entry was “inactive”.

Regarding `CSc1ccc(-c2c(C#N)c(N)nc3c2c(C)nn3-c2ccccc2)cc1`, the Potency is 1.26 µM (active).

For `Cn1c(C(=O)NCCN2CCc3ccccc3C2)cc2c(=O)[nH]c3ccccc3c21`, the activity change, negative = inhibition entry is “inactive”.

As for `C/C=C/C=C/C(=O)O`, the activity change, negative = inhibition entry is “inactive”.

For the compound `CCS(=O)(=O)N(C)[C@@H]1c2cc(C#N)ccc2OC(C)(C)[C@H]1O`, the activity change, negative = inhibition result was “inactive”.

As for `Cc1ccnc(-n2sc3ccccc3c2=O)n1`, the Potency is 0.316 µM (active).

On to `C1CCC2OC2C1` (centres undefined), for which the activity change, negative = inhibition result was “inactive”.

Regarding `CCOC(=O)[C@]1(C(/C=C/c2ccco2)NC(=O)OC)CCCC1=O` (some centres undefined), the activity change, negative = inhibition was -10.5% [at 8 µM] (inactive).

With `O=C(COc1ccccc1Cl)Nn1cnnc1`, the activity change, negative = inhibition result is “inactive”.
